The target of test [1] is Albumin (Bos taurus) (UniProt P02769). Description: bovine serum albumin binders on microarray, profiling panel, artefact control for SMM control protein annotation, biochemical, small-molecule microarray, Alexa647 label, 635/667 nm fluorescence (AID 1118).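 Also: score merges 667 nm emission intensity and signal-to-noise per printed compound spot.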 Conditions: BSA-A647 binding, fluorescence 635 nm, higher = more signal.
The nature of test [2]: small-molecule microarray binders of probe aXIP, primary screen, biochemical, NeuroSMM set, 635/667 nm fluorescence (AID 1119).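 Also: probe is the protein aXip251-270 applied at 1 µg/mL to compound-printed slides; binding of probe to printed compounds measured as 667 nm fluorescence plus signal to noise.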 Conditions: higher = more signal, called active from +8 up or from −8 down.
A short description of test [3]: small-molecule binders of probe aNOTCH3, primary screen, biochemical, small-molecule microarray, 635/667 nm fluorescence (AID 1120).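 Also: probe is a biotin-tagged antibody raised against NOTCH3 rather than NOTCH3 protein; score merges spot fluorescence near 667 nm with spot signal to noise.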 Conditions: higher = more signal.
A short description of test [4]: small-molecule binders of probe aNOTCH2, primary screen, biochemical, small-molecule microarray, 635/667 nm fluorescence (AID 1121).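 Also: score merges feature fluorescence read at 667 nm with its signal to noise.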 Conditions: higher = more signal.
Test [5] has as its target Carbonic anhydrase 2 (Homo sapiens) (UniProt P00918). Description: CAII small-molecule binders, profiling panel, biochemical, small-molecule microarray, Alexa647-labelled CAII (AID 1122). Conditions: CAII-A647 binding fluorescence, higher = more signal.
A short description of test [6]: COS7 lysate on small-molecule microarray, probe aHis, 635 nm (AID 1123).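 Also: z-score combines 667nm fluorescence intensity with signal-to-noise per printed compound spot.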 Particulars: COS7 cell lysate, fluorescence, higher = more signal.
Test [7] is described as follows: compound binding in COS7 lysate, probe aLAP1, primary screen, cell lysate, small-molecule microarray (AID 1124).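 Also: lysate comes from COS7 cells expressing LAP1 and is applied at 0.3 µg/mL; score merges spot fluorescence near 667 nm with signal-to-noise over triplicate slides.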 Particulars: probe aLAP1, fluorescence, higher = more signal.
Test [8] has as its system Sam68 (KHDRBS1). In words: Sam68 small-molecule binders, primary screen, biochemical, small-molecule microarray, 635 nm fluorescence (AID 1125).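 Also: score merges 667 nm channel intensity with signal to noise over triplicate slides.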 Particulars: small-molecule microarray binding, higher = more signal.
Test [9] relates to Chordin-like protein 2 (CHRDL2). In words: CHRDL2 small-molecule binders, primary screen, biochemical, small-molecule microarray, 635 nm fluorescence (AID 1126).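 Also: printed compound slides probed with Chrdl2 protein at 4 µg/mL for 1 h at 4 C; score merges 667 nm emission intensity with signal to noise over three replicate slides.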 Conditions: small-molecule microarray binding, fluorescence 635 nm; higher = more signal.
The target of test [10] is Concanavalin-A (Canavalia ensiformis) (UniProt P02866). Description: ConA small-molecule binders, primary screen, artefact control for SMM control protein annotation, biochemical, small-molecule microarray, Alexa647 label, 635 nm (AID 1127).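 Also: z combines 667 nm emission intensity with signal-to-noise across three replicate slides.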 Conditions: ConA-A647 binding fluorescence, higher = more signal.

Several values for one entry are separate records, joined by “and”; a condition that tells them apart may be missing. Equal entries are not always repeated. Activity calls are given as the source filed them.

Sequence of Albumin (Bos taurus) (P02769 whole entry, looked up): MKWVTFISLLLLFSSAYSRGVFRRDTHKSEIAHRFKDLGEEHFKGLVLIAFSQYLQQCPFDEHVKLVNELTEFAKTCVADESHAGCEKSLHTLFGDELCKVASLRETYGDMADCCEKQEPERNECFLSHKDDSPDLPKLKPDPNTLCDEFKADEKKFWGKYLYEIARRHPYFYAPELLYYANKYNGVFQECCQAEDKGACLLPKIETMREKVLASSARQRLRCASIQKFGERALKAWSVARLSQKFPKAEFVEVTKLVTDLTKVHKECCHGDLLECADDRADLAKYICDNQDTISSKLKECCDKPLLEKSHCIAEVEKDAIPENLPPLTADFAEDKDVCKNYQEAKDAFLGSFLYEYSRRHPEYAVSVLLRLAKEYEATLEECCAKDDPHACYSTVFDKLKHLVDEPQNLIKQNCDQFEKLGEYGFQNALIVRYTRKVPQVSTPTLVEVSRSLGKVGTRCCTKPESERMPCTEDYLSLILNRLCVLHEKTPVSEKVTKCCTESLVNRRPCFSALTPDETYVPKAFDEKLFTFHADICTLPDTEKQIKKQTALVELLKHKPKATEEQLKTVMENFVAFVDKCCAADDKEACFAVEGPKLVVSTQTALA
Sequence of Concanavalin-A (Canavalia ensiformis) (P02866 whole entry, looked up): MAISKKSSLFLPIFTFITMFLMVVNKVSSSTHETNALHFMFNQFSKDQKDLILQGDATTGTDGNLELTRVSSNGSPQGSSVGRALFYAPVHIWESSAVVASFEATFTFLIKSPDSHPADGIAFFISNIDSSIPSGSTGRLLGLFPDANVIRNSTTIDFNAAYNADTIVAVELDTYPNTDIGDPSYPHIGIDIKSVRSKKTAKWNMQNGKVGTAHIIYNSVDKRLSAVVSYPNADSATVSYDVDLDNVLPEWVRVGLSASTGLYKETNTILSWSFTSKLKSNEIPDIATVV

Take `O=C1C[C@]2(c3ccc([N+](=O)[O-])cc3)C(=O)N(Cc3ccccc3)c3cc(CO)ccc3[C@H]2N1C1CCCCC1`: the composite z-score in test [1] is -0.047 and -0.118; in test [3], -0.0627 and 0.13; in test [4], -0.179 and 0.0118; in test [5], 0.272 and 0.439; in test [6] it was 0.366 and 1.14; in test [7], 0.679 and -0.627. In addition, the composite z-score in test [8] was 0.802 and 0.377; in [9], -0.468 and 0.393; in test [10] it was 0.28 and 0.772. In addition, in test [2], the composite Z-score is 0.285 (inactive) and -0.0345 (inactive).
In the case of `O=C(NN=C1C[C@@H](O)[C@@H](O)[C@@H]2[C@@H]3C(=O)N(Cc4ccc5c(c4)OCO5)C(=O)[C@@H]3CC[C@H]12)OCc1ccccc1`, the composite z-score is -0.401 in test [1]; 0.157 in test [3]; -0.11 in test [4]; -0.612 in [5]; -0.648 in test [6]; -0.21 in test [7]. The figures for the composite z-score in [8], in test [9] and in test [10] were 0.0918, -0.556 and -0.232, respectively. The composite Z-score in test [2] is -0.0252 (inactive).
On to `Cc1cc2c(nc1C)CCCN2CC(C)ON=C[C@@H](C)[C@H](OCc1ccccc1)C(C)C` (stereo not given in full), for which the composite z-score in [1] is -0.69; in test [3] it was 0.0642; in test [4] it was -0.0596; in test [5] it was -0.345; in test [6] it was 0.0869; in test [7], -0.442. The composite z-score was -1.3 in test [8], 0.173 in test [9] and -0.804 in test [10]. The composite Z-score in test [2] was 0.339 (inactive).
Consider `CO[C@@H]1COC(=O)CC=C[C@H](C)[C@@H](NS(=O)(=O)c2ccc(C)cc2)COC(=O)CC=C[C@@H]1C`, for which the composite z-score in test [1] was 0.451 and -0.303; in [3] it was 0.127 and 0.0876; in test [4], -0.0995 and -0.175; in test [5] it was 0.0088 and -0.407; in test [6], 0.199 and -1.12; in test [7], 0.0136 and -0.0513. Besides, the composite z-score is 0.762 and 0.68 in [8]; 0.685 and 1.25 in test [9]; -0.0145 and -0.207 in [10]. Also, the composite Z-score in [2] was -0.288 (inactive) and 0.209 (inactive).
With `CO[C@H]1COC(=O)[C@H](C)NC(=O)CC=C[C@@H](C)[C@H](OC)COC(=O)CC=C[C@@H]1C`, the composite z-score in [1] is -0.956; in test [3] it was -0.0716; in test [4], -0.161; in test [5] it was -0.719; in [6], -0.705; in test [7] it was -0.796. In addition, the composite z-score in [8] was -0.25; in [9] it was 1.49; in test [10], -1.85. For the same compound, the composite Z-score in test [2] was 0.536 (inactive).
On to `C=CCN(CCCCC)C(=O)C1N(c2ccc(CCO)cc2)C(=O)C2C(C(=O)O)C3C=CC21O3` (stereo not given), for which the composite z-score in [1] was 0.193 and 0.344; in [3] it was -0.474 and 0.157; in test [4] it was -0.127 and -0.0716; in test [5], -0.349 and 0.574; in test [6] it was -0.632 and -0.323; in test [7], -0.18 and -1.2. For the same compound, the composite z-score in [8] is -0.393 and -0.951; in test [9], -0.914 and -1.38; in test [10], -1.1 and -1.15. Also, the composite Z-score in [2] was -1.27 (inactive) and -0.154 (inactive).
`C=CCN(C(=O)C1N(C(C)(C)CO)C(=O)C2C(C(=O)O)C3C=CC21O3)c1ccc(OC)cc1` (stereo not given): the composite z-score in test [1] was -0.821 and -2.22; in test [3] it was -0.383 and -0.578; in test [4] it was -0.154 and -0.147; in test [5], 0.548 and 0.314; in test [6], 0.0457 and -0.218; in [7], 0.995 and -0.102. Besides, the composite z-score is -0.718 and -1.28 in test [8]; -4.67 and -4.11 in test [9]; -0.79 and -1.96 in test [10]. The composite Z-score in test [2] is 1.39 (inactive) and -0.174 (inactive).
On to `C=C[C@@H](OC)[C@H](O)c1ccc(OCCO)cc1`, for which the composite z-score in test [1] was -0.128 and 0.397; in test [3], -0.323 and -0.465; in test [4], -0.227 and -0.142; in test [5] it was 0.831 and 0.847; in test [6] it was -0.236 and -0.474; in test [7] it was 1.48 and -0.402. Also, the composite z-score in test [8] was -0.352 and -1.38; in [9], -0.866 and -1.44; in [10], -1.26 and -1.04. Further, the composite Z-score in test [2] was -0.158 (inactive) and -0.292 (inactive).
As to `CC(CO)N1C(=O)[C@@H]2C3C(=O)OCCC=C[C@H]3OC23C=CCN(c2ccc(Cl)cc2)C(=O)[C@@H]13` (stereo not given in full), the composite z-score is -0.999 and 0.734 in test [1]; -0.33 and 0.0749 in [3]; -0.0995 and 0.0031 in test [4]; 0.889 and 0.596 in test [5]; -0.31 and 0.287 in [6]; -0.102 and -0.304 in test [7]. Also, the composite z-score in test [8] is -0.805 and 0.2; in test [9], -1.51 and -0.496; in test [10], -0.935 and 0.094. Besides, the composite Z-score in test [2] is -0.33 (inactive) and 0.551 (inactive).

The values are drawn from PubChem BioAssay.
